Test results published in PubChem BioAssay (NCI).
This is part of a sample that, as a whole, favours compounds with a hit. Of some 79,000 tested, about 15% had one in any assay. Values without a mark were called inactive. Activity calls are given as the source filed them. Cut-off read from the data, not from the text of the source: active = growth inhibition above about 70%; inactive = the rest.

Experiments:
[1] = NCI Yeast Anticancer Drug Screen. Data for the rad50 strain (AID 155);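 note: 0% = growth of vehicle-only cultures of the same strain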; details: S. cerevisiae rad50 strain growth inhibition, stronger effect = higher value
Procedure, shortened: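 Inhibition values express reduced yeast growth in compound-treated cultures relative to vehicle-treated controls.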

[2] = NCI Yeast Anticancer Drug Screen. Data for the mec2-1 strain (AID 157); details: S. cerevisiae mec2-1 strain, stronger effect = higher value
Procedure, shortened: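 Readout is yeast growth inhibition, normalised to vehicle-treated controls, in the mec2-1 strain exposed to compound.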

[3] = NCI Yeast Anticancer Drug Screen. Data for the sgs1 mgt1 strain (AID 161);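 note: 0% = growth of cultures given vehicle only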; details: S. cerevisiae sgs1 mgt1 strain, stronger effect = higher value
Procedure, shortened: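 This yeast growth screen uses a strain with defined DNA-repair lesions; compound-treated growth is compared with vehicle-treated growth.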

[4] = NCI Yeast Anticancer Drug Screen. Data for the cln2 rad14 strain (AID 165);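 note: 0% = growth equal to vehicle treated cultures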; details: S. cerevisiae cln2 rad14 strain, stronger effect = higher value
Procedure, shortened: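 Relative to vehicle controls, growth inhibition of compound-treated cln2 rad14 yeast was recorded.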

[5] = NCI Yeast Anticancer Drug Screen. Data for the bub3 strain (AID 167); details: S. cerevisiae bub3 mutant strain, stronger effect = higher value
Procedure, shortened: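 Steps: expose the mutant yeast strain to compound; grow alongside vehicle-treated cultures; measure growth; express inhibition against the vehicle cultures.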

[6] = NCI Yeast Anticancer Drug Screen. Data for the mlh1 rad18 strain (AID 175); details: S. cerevisiae mlh1 rad18 strain growth inhibition, stronger effect = higher value
Procedure, shortened: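 Test agents were incubated with a yeast strain of defined genotype (DNA damage repair defect). Inhibition of growth was derived by comparison with vehicle-exposed cultures.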

[7] = at 5.0 µM (retest, dose inferred, filed as 0.5)
[8] = at 50.0 µM (retest, dose inferred, filed as 5.0)

Row | Structure (SMILES) | growth inhibition [1, 7] | growth inhibition [1, 8] | growth inhibition ([1]; at 50.0 µM) | growth inhibition [2, 7] | growth inhibition [2, 8] | growth inhibition ([2]; at 50.0 µM) | growth inhibition [3, 7] | growth inhibition [3, 8] | growth inhibition ([3]; at 50.0 µM) | growth inhibition [4, 7] | growth inhibition [4, 8] | growth inhibition ([4]; at 50.0 µM) | growth inhibition [5, 7] | growth inhibition [5, 8] | growth inhibition ([5]; at 50.0 µM) | growth inhibition [6, 7] | growth inhibition [6, 8] | growth inhibition ([6]; at 50.0 µM)
1 | Cc1cc(C(O)(C(F)(F)F)C(F)(F)F)cc(C(O)(C(F)(F)F)C(F)(F)F)c1 | -1% | 99% (active) | 97.2% (active) | 12% | 99% (active) | 98.3% (active) | -6% | 99% (active) | 52.8% | -4% | 99% (active) | 95.7% (active) | 6% | 98% (active) | 96% (active) | 1% | 99% (active) | 97.8% (active)
2 | CCCn1cnc2c(SCc3ccc(Cl)cc3Cl)nc(N)nc21 | 12% | 14% | 97.1% (active) | 12% | 12% | 97.2% (active) | 13% | 15% | 97% (active) | 12% | -9% | 97.2% (active) | 13% | 16% | 97.5% (active) | 11% | 12% | 95.7% (active)
3 | Cc1ccc(O)c(C(c2ccc([N+](=O)[O-])cc2)c2cc(C)ccc2O)c1 | 68% | 95% (active) | 91.2% (active) | 90% (active) | 98% (active) | 92.9% (active) | 51% | 57% | 39% | 73% (active) | 53% | 89.7% (active) | 93% (active) | 52% | 90.9% (active) | 84% (active) | 96% (active) | 91.3% (active)
4 | COc1ccccc1NC(=O)C1=C(C)NC(C)=C(C(=O)Nc2ccccc2OC)C1c1ccc(C2C(C(=O)Nc3ccccc3OC)=C(C)NC(C)=C2C(=O)Nc2ccccc2OC)cc1 | 50% | 86% (active) | 75.8% (active) | 31% | 94% (active) | 81.2% (active) |  |  |  | 38% | 77% (active) | 44.2% | 40% | 95% (active) | 85.2% (active) | 41% | 95% (active) | 47.9%
5 | O/N=C(/C[N+]12CN3CN(CN(C3)C1)C2)c1ccc(I)cc1 | 0% | 20% | 91.6% (active) | -4% | 40% | 84% (active) | -4% | 55% | 96.2% (active) | -1% | 23% | 91.7% (active) | 1% | 12% | 77.6% (active) | 12% | 57% | 92% (active)
6 | S=C1NC2=C(COC/C2=C\c2ccccc2Cl)C(c2ccccc2Cl)N1 (stereo unspecified) | 94% (active) | 94% (active) | 76.9% (active) | 47% | 96% (active) | 81.5% (active) | 55% | 97% (active) | 79.2% (active) | 53% | 96% (active) | 76.8% (active) | 58% | 96% (active) | 82% (active) | 92% (active) | 94% (active) | 81.3% (active)
7 | Nc1ccc2c(c1)C(=O)c1ccccc1-2 | 9% | 57% | 68.2% | 3% | 15% | 26.1% | 0% | 6% | 21.4% | 1% | 7% | 11.6% | 2% | 9% | -6.55% | 2% | 25% | 14.2%
8 | C=CC(=O)Oc1ccccc1/C=C/C(=O)CCCCCC | 37% | 95% (active) | 96.5% (active) | 4% | 98% (active) | 97.5% (active) | 14% | 88% (active) | 97.5% (active) | -2% | 72% (active) | 62.8% |  |  |  | 4% | 95% (active) | 96% (active)
9 | C#CC(CC(C)C)(CC(C)C)OC(=O)Nc1ccccc1 | 5% | 95% (active) | 97.9% (active) | 1% | 97% (active) | 97.3% (active) | 4% | 98% (active) | 98.1% (active) | 3% | 96% (active) | 97.7% (active) | 3% | 94% (active) | 97.5% (active) | -6% | 95% (active) | 97.3% (active)
10 | CCOC(=O)c1ccc2c3c([nH]c2c1C)-c1ccccc1CC3 | 12% | 93% (active) | 93.5% (active) | -7% | 94% (active) | 94% (active) |  |  |  | -9% | 91% (active) | 90.7% (active) | 1% | 94% (active) | 94.2% (active) | 14% | 94% (active) | 91.9% (active)
